Compound activity (PubChem BioAssay)
NS1 inh = inhibitors of influenza NS1 protein function | 270,000 compounds, 0.4% hits | Potency, µM (highest dose often 46.1 µM), without a hit: at the top dose activity, positive = more growth; calls by dose curve; further: potency means the concentration at half of the fitted maximal effect; actives are rising curves; nearly all actives have a fitted effect of over 50% in size
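S. cerevisiae expressing influenza A NS1, grown in glucose, washed, then diluted 1:100 into pH 6.0 -URA galactose medium with 23 nl compound. Growth recovery read as OD600; NS1-free strain serves as control.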
FBPA Giardia inh = blocks Giardia fructose-bisphosphate aldolase activity. A8B2U2. purified Giardia FBPA. Potency, µM (titrated, usually from 59.6 µM), for inactives: at the top dose activity, negative = inhibition, most hits filed as inhibitors. 290,000 compounds, 0.71% hits. AID 2451; further: potency means the concentration at half of the fitted maximal effect; on the % scale 0 is the no-effect control and ±100 the full control effect; nearly all actives have a fitted effect of over 55% in size
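40 nM FBPA preincubated 10 min at RT with compound (up to 57.5 uM final), then substrate plus GAPDH/TPI/NAD/arsenate coupling and diaphorase/resazurin added. Fluorescence read after 20 min at RT, 525/598 nm.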
CHX counter = counter-screen hit for Shiga toxin inhibitors, cycloheximide | max response, % | AID 2314 | cell reporter, cycloheximide protein synthesis inhibition counterscreen | 300,000 compounds, 12% hits; in the data active means max response mostly above about 13%, no sharp cut-off; inactive means mostly below about 14%; further: read at 38.3 µM for the half of the compounds with a filed dose; 0% is about no effect
Shiga toxin inh = blocks Shiga toxin action in Vero cells. 290,000 compounds, 9.2% hits. inhibition, % at 38.7 µM. AID 2315. Vero cells, Shiga toxin protein synthesis inhibition reporter; in the data active means inhibition mostly above about 28%, no sharp cut-off; inactive means mostly below about 43%; further: 0% is about no effect
LmPK inh = inhibitors of Leishmania mexicana pyruvate kinase; purified LmPK, Kinase-Glo ATP luminescence, 1 h; 290,000 compounds, 0.37% hits; Potency, µM (titrated, usually from 57.5 µM), without a hit: at the highest dose activity change, negative = inhibition, most hits filed as inhibitors; further: potency means the concentration at half of the fitted maximal effect; on the % scale 0 is the no-effect control and ±100 the full control effect
Target sequence (Q27686 whole entry, looked up): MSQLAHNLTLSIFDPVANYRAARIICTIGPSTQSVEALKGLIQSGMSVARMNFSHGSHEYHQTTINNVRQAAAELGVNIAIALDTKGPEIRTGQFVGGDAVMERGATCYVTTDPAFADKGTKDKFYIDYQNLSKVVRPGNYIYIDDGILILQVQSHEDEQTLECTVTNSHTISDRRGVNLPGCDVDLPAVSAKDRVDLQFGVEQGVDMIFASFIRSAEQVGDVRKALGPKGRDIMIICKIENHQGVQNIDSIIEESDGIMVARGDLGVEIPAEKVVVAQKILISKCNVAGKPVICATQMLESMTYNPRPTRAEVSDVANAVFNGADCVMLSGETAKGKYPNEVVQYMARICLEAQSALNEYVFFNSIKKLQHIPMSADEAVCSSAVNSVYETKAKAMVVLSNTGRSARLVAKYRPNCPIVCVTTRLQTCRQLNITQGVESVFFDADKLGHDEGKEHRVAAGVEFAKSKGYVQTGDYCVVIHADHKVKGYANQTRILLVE
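Kinase-Glo luminescence read after 1 h RT reaction of 0.1 nM LmPK with 0.5 mM PEP and 0.1 mM ADP. Activity scaled between uninhibited and enzyme-free controls.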
Numbers without * were called inactive; u = inconclusive; x = no result given; [ ] = dose if it differs, or a comment. A selection: hits, their analogues and other compounds. The true share with any hit is near 14%. Unless noted, the call rests on the fitted dose curve; in most records, active means well fitted curve in the direction sought with a large enough effect; inconclusive means small, poorly fitted or top-dose-only effect, or another doubt; inactive means no such curve, though single readings can be large; an effect the other way counts as inactive or inconclusive.

SMILES	NS1 inh	FBPA Giardia inh	CHX counter	Shiga toxin inh	LmPK inh
N#Cc1ccncc1S(=O)c1ccc(Cl)cc1 (stereo not given)	-3.1%	-2.4%	7.6	-1.5	11.1%
COc1cccc(NC(=O)CCc2nc(-c3ccccc3F)no2)c1	-19.3%	-8.5%	16.8*	13.1	0.6%
O=C(COC(=O)c1cc(Br)ccc1O)Nc1cc(S(=O)(=O)N2CCCC2)ccc1Cl	x	-0.5%	-2.8	-14.9	3.1%[11.5 µM]
S=C(Nc1ccc2c(c1)Cc1ccccc1-2)Nc1ccc2c(c1)Cc1ccccc1-2	0.0%	x	x	x	x
O=C(O)c1cccc(S(=O)(=O)Nc2ccccc2C(=O)NCCc2ccccc2)c1	16.4%	28.1%	28.9*	46.0*	1.5%
COc1cc(C(=O)Nc2ccc3c(c2)C(=O)c2ccccc2C3=O)cc(OC)c1OC	-2.4%	-0.5%	-0.9	11.8	0.3%
CN(C)S(=O)(=O)c1ccc(C(=O)NCCc2ccco2)cc1	3.9%	7.4%	24.7*	63.3*	-0.1%
O=C(NCCCN1CCCC1=O)Nc1ccc(Br)cc1Cl	-0.4%	-0.1%	27.9*	38.3*	-5.5%
O=C(NCCCN1CCCC1=O)Nc1cc(Cl)ccc1Cl	-0.3%	0.2%	-3.7	10.4	-4.8%
CCC(C)C(N)C(=O)NC(CC(N)=O)C(=O)NC(CC(C)C)C(=O)NC(CCCCN)C(=O)NC(C)C(=O)NC(CC(C)C)C(=O)NC(C)C(=O)NC(C)C(=O)NC(CC(C)C)C(=O)NC(C)C(=O)NC(CCCCN)C(=O)NC(CCCCN)C(=O)NC(C(=O)NC(CC(C)C)C(N)=O)C(C)CC (stereo not given)	x	0.1%	-8.9	-15.6	x
Cc1cccc(-c2cc3nc(C)cc(NCCCN(C)C)n3n2)c1	-13.5%	0.3%	-2.1	-11.7	0.0%
Nc1c(N(CCC2=CCCCC2)C(=O)C2CC2)c(=O)[nH]c(=O)n1Cc1ccccc1	-8.1%	19.4%	-2.0	13.6	-2.1%
O=C(O)c1cc2c(=O)c3ccccc3oc2nc1C(F)(F)F	4.1%	-7.5%	-3.8	-6.0	1.1%
O=C(Nc1ccccc1C(F)(F)F)c1cc2ccccc2o1	11.4%	-2.5%	32.2*	x	-6.8%
O=C(NCc1cn(-c2ccccc2)nc1-c1ccccc1)c1cccc([N+](=O)[O-])c1	28.2%	-6.5%	13.5*	11.7	2.2%
O=C1CSC(c2cccc([N+](=O)[O-])c2)N1Cc1ccccc1 (stereo not given)	10.3%	2.0%	-2.4	13.0	-0.2%
O=C(NCc1ccccc1)c1nc2ccccc2s1	x	4.7%	23.2*	37.2	2.0%
COc1ccc(C(=O)Nc2ccc3c4c(cccc24)CC3)cc1	0.6%	-16.8%	32.0*	72.7	0.0%
Cn1c(=O)c2c(ncn2CCC(=O)N/N=C/c2ccncc2)n(C)c1=O	2.5%	1.1%	-6.0	5.4	-1.3%
Cc1csc(NC(=O)c2ccccc2[N+](=O)[O-])n1	-0.3%	-0.1%	-5.3	-17.5	2.1%
Cc1cc([N+](=O)[O-])ccc1NC(=O)c1cc2ccccc2o1	3.1%	-8.2%	30.1*	167.9*	5.3%
Nc1nc(Nc2cccc(F)c2)nc2ccccc12	-114.1%	9.3%	28.8*	105.1*	u
Cc1ccnc(NC(=O)C2(c3cccs3)CCOCC2)c1	9.6%	-1.1%	-2.3	-13.1	-3.0%
CC(C)Oc1ccc(C(=O)NC2CCS(=O)(=O)C2)cc1 (stereo not given)	3.1%	-3.3%	6.3	15.4	3.1%
CCOC(=O)c1ccc(-c2c(-c3ccc4c(c3)OCO4)noc2-c2ccsc2)cc1F	-4.3%	-13.0%	-1.5	-3.5	1.0%
SMILES	NS1 inh	FBPA Giardia inh	CHX counter	Shiga toxin inh	LmPK inh
Cc1ccc(-n2c(N)c(C(=O)N3CCOCC3)sc2=S)cc1	-1.7%	-18.9%	3.5	2.6	-3.5%
COc1ccc(/C=N/Nc2nncn2N)cc1Br	-89.9%	u	21.5*	x	0.2%
O=C(Cc1ccccc1)Nc1ccccc1Oc1ccccc1	0.7%	5.7%	7.4	14.9	1.3%
CN(C)C(Cc1ccc(Cl)cc1)C(=O)c1ccccc1 (stereo not given)	15.3%	-2.4%	24.3*	50.4*	0.9%
O=C(NCc1ccco1)c1nc2ccccc2s1	-83.6%	5.1%	22.9*	76.8*	-7.5%
Clc1ccccc1-c1nc2ccccc2[nH]1	-6.2%	-11.9%	52.9*	81.4*	-28.9%
CCOC(=O)CNC(=O)c1ccc(Cl)s1	2.0%	17.3%	4.4	23.9	8.1%
S=c1[nH]nc(-c2ccco2)n1-c1ccc(Cl)cc1	-5.8%	1.2%	-1.3	-3.2	17.8µM*
Cc1ccc(C2CC2c2n[nH]c(=S)n2-c2ccc(Cl)cc2)cc1 (stereo not given)	2.3%	12.3%	-8.4	-7.8	u
CCn1c(SCC(=O)Nc2nc(C)cs2)nnc1-c1ccncc1	-0.7%	x	-4.2	-6.8	-5.4%
O=S(=O)(c1ccccc1Br)N(Cc1ccccc1)Cc1ccco1	x	1.3%	7.9	12.4	x
COc1ccc(OCC#CCN2CCNCC2)cc1	-9.3%	u	10.6	17.1	-2.9%
O=C(NCCc1ccccc1)c1cccc(S(=O)(=O)N2CCCCC2)c1	-6.8%	-4.8%	28.4*	39.8*	0.7%
Cc1cccc(-n2c(-c3ccncc3)n[nH]c2=S)c1	7.5%	-27.5%	-2.8	-2.4	14.1µM*
Cc1cccc(C(=O)NNC(=O)c2ccc(NC(=O)C(C)(C)C)cc2)c1	-23.2%	2.1%	30.4*	39.1*	-0.8%
CN(C)CCCNc1oc(-c2ccccc2)nc1C#N	-5.0%	1.3%	-1.9	-15.1	1.5%
O=C(O)/C=C/C(=O)Nc1ccc2c(c1)C(=O)c1ccccc1C2=O	-6.8%	-2.4%	62.2*	134.7*	u
COc1ccc(-c2nc3cnc(N(C)C)nc3n(Cc3ccc(F)cc3)c2=O)cc1	x	18.4%	x	x	x
COc1ccc(NC(=O)C(=S)NC2CCCCC2)cc1	0.3%	-9.4%	47.1*	117.6*	3.5%
Cc1cc(C)cc(NC(=O)c2cccc(C(=O)Nc3cc(C)cc(C)c3)n2)c1	16.6%	-16.2%	-0.5	-4.1	-1.7%
c1ccc2[nH]c(-c3ccnc4ccccc34)nc2c1	-11.4%	u	27.4*	31.5	-0.4%
O=C(NCc1ccccc1)c1ccc2ccccc2n1	-14.2%	2.0%	-2.3	17.0	4.2%
Nn1c(-c2ccco2)n[nH]c1=S	1.3%	u	-4.3	-6.4	4.3%
N#CC(C#N)=Cc1cccnc1	6.0%	u	-1.7	3.6	-1.3%
O=C(O)CCc1ccc(-c2ccccc2)o1	-46.2%	-1.3%	15.3*	5.9	-15.8%
COc1cccc(NC(=O)c2ccc(NC(=O)C(C)(C)C)cc2)c1	-2.8%	-4.3%	54.2*	56.1*	-16.4%
COC(=O)c1ccc(CC(C(=O)c2ccccc2)N(C)C)cc1 (stereo not given)	-2.2%	5.7%	47.9*	107.2*	-0.7%
CC(=O)c1ccc(C(=O)N2CCCC(N3CCN(c4ccc(F)cc4)CC3)C2)s1 (stereo not given)	-64.9%	x	14.9	8.1	-6.0%
CN(C)C(Cc1ccccc1)C(=O)c1cccs1 (stereo not given)	x	-0.9%	13.1*	39.4	2.1%
